For 40 compounds, Potency results are on record in PubChem BioAssay (NCATS).

“And” between values parts separate entries of the source, which are not always exact repeats. Identical values can stand only once. Inconclusive results are not listed. Entries that show only a call come without a potency. Some compounds were tested as several samples or in several runs, with calls that do not always agree. The source made the active and inactive calls. Calls follow the shape of the dose curve; as a rule, active = well fitted cell-killing curve with a large enough effect; inconclusive = small, poorly fitted or top-dose-only effect, or effect the other way; inactive = no such curve, though single readings can be large or run the other way.
Potency is read from the fitted curve at half-maximal effect.

This assay in a line: Viability qHTS for spleen associated tyrosine kinase inhibitor (SYKi) drug resistant MV4-11 cells (AID 1963824). Also: nearly all actives have a fitted effect of over 35% in size. Particulars: SYKi-resistant MV4-11 viability, CellTiter-Glo, 72 h; series mostly up to 45 µM. From the text:
Department of Medicine, Hematology/Oncology
University Hospital Frankfurt, Germany.
Trials have shown promising clinical activity of the selective SYK inhibitor entospletinib in patients with high expressing HOXA9/MEIS1 acute leukemias. As the development of resistance mechanisms is a common problem in the use of targeted drugs, we performed a chemical library screen to identify drug sensitivities in SYK inhibitor resistant AML cells. […] Glucocorticoids are potent immunosuppressants which work in part by inhibiting the transcription of cytokine genes.
Described herein is a viability screen to look for activity in the SYK inhibitor drug resistant cell line against four NCATS compound libraries (MIPE 5.0, NPC, NPACT, and Kinase) totaling 11372 compounds. Active hits were reacquired for confirmation and further secondary assay testing.
SEQUENCE No. (e.g., 1, 2, 3, etc.); […] (e.g., Cells, Incubation, Reagent, etc.); VALUE; DESCRIPTION.
1; Media; 2uL; white, solid-bottom Corning assay plate.
2; Compounds; 23nL; Echo acoustic dispenser.
3; Cell; 5uL; 500 cells per well.
4: Incubation; 72hr; 37 C, 5% CO2, 95% humidity.
5; Reagent; 3uL; CellTiter-Glo reagent (Promega).
6; Incubation; 10min; room temperature.
7; Detection; Luminescence; ViewLux plate reader (PerkinElmer).
NOTES (numbers refer to Sequence numbers above
1. Quantitative high-throughput screening (qHTS) of small molecule compounds was conducted on drug resistant SYKi MV4-11 cell line.
2. Twenty-three nanoliter of small molecule compounds were added to each assay plates using the Echo acoustic dispenser (Beckman Coulter).
3. Cells were seeded into the assay plates at a final density of 500 cells in 5uL of media per well using the Multidrop Combi dispenser.
4. Plates were covered with stainless steel gasketed lids and incubated for 72 hours at standard cell culture conditions.
5. Viability was assessed by adding 3uL of CellTiter-Glo detection reagent (Promega).
6. Plates were covered with gasket lids and incubated for 10 minutes at room temperature.
7. Luminescence was measured on a ViewLux plate reader (PerkinElmer).
For the compound `Cc1ccc(NC(=O)c2ccc(CN3CCNCC3)cc2)cc1Nc1nccc(-c2cccnc2)n1`, the Potency was 9.2 µM (active) and 16.6 µM (active).

Turning to `CCC(C)C(N)C(=O)NCCN1CCOCC1` (stereo not given), the Potency entry was “inactive”.

On to `CN(C(=O)c1c(O)c2ccccc2n(C)c1=O)c1ccccc1`, for which the Potency is 11.9 µM (active) and inactive.

As to `COc1cccc(N2CCN(C3=Nc4c(F)cccc4[C@H](CC(=O)O)N3c3cc(C(F)(F)F)ccc3OC)CC2)c1`, the Potency is 18.4 µM (active).

Consider `NC1=N[C@@]2(c3cc(NC(=O)c4ccc(F)cn4)ccc3F)COC[C@H]2CS1`, for which the Potency was 14.8 µM (active).

With `CCOC(=O)[C@H](CCc1ccccc1)N[C@@H](C)C(=O)N1[C@H](C(=O)O)C[C@@H]2CCC[C@@H]21`, the Potency entry was “inactive”.

Regarding `O=C(/C=C/c1cccnc1)c1ccncc1`, the Potency was 6.51 µM (active).

Take `O=C(/C=C/c1ccccc1)OCC1=CC[C@@H]2C(C(=O)O)=CO[C@@H](O[C@@H]3O[C@H](CO)[C@@H](O)[C@H](O)[C@H]3O)[C@H]12`: the Potency result is “inactive”.

Consider `CN(C)c1ccc(C2Nc3ccc4ccccc4c3C3=C2C(=O)CC(C)(C)C3)cc1Br` (stereo not given), for which the Potency was 14.8 µM (active).

`CC(=O)N[C@H](Cc1ccc2ccccc2c1)C(=O)N[C@H](Cc1ccc(Cl)cc1)C(=O)N[C@H](Cc1cccnc1)C(=O)N[C@@H](CO)C(=O)N[C@@H](Cc1ccc(O)cc1)C(=O)N[C@H](CCCNC(N)=O)C(=O)N[C@@H](CC(C)C)C(=O)N[C@@H](CCCN=C(N)N)C(=O)N1CCC[C@H]1C(=O)N[C@H](C)C(N)=O`: the Potency entry is “inactive”.

As for `CCCn1c(=O)c2[nH]c(C34CC5CC3C[C@@H](C5)C4)nc2n(CCC)c1=O`, the Potency was 16.6 µM (active).

Turning to `CCC(C)/C=C(C)/C=C/C1=CC2=C(Cl)C(=O)C(C)(OC(C)=O)C(=O)C2=CN1C1CCCCN(C(CCC(N)=O)C(=O)O)C1=O` (stereo not given), the Potency result is “inactive”.

For `COc1cccc2c1C(=O)c1c(O)c3c(c(O)c1C2=O)C[C@@](O)(C(=O)CO)C[C@@H]3O[C@H]1C[C@H](N)[C@H](OC2CCCCO2)[C@H](C)O1` (stereo not given in full), the Potency is 118 nM (active) and 59 nM (active).

Consider `C#Cc1cccc(Nc2ncnc3cc(OCCOC)c(OCCO)cc23)c1`, for which the Potency was 2.63 µM (active).

In the case of `C=CC(C)(O)CC/C=C(\C)C(=O)OC1C(O)C(CO)OC(OC(=O)C23CCC(C)(C)CC2C2=CCC4C5(C)CCC(OC6OC(COC7OCC(OC(C)=O)C(O)C7OC7OC(COC(C)=O)C(O)C(O)C7OC(C)=O)C(O)C(O)C6OC6OCC(O)C(O)C6O)C(C)(C)C5CCC4(C)C2(C)C(O)C3O)C1OC1OCC(OC2OCC(O)C(OC3OCC(O)C(O)C3O)C2O)C(O)C1O` (stereo not given), the Potency is 1.78 µM (active).

As to `CC(=O)Oc1cccc(O)c1`, the Potency entry was “inactive”.

For the compound `CN(C)C(=S)SC(=S)N(C)C`, the Potency is 1.68 µM (active).

For `O=C(NS(=O)(=O)c1ccc(Br)s1)c1ccc(Cl)cc1Cl`, the Potency was 9.2 µM (active).

For the compound `CCC1(c2cnc[nH]2)Cc2ccccc2C1`, the Potency entry is “inactive”.

As for `CNCCc1ccccn1`, the Potency entry is “inactive”.

In the case of `N[C@@H](CCNCc1ccc(Cl)cc1)C(=O)N1CCCCC1`, the Potency result was “inactive”.

For `COC(=O)N/N=C/c1c[n+]([O-])c2ccccc2[n+]1[O-]`, the Potency result was “inactive”.

As for `CCCCc1ccc(NS(=O)(=O)c2ccc(C)c(C(=O)N3CCN(c4cccc(C)c4C)CC3)c2)cc1`, the Potency is 42.8 µM (active).

With `CO/N=C(/C(=O)N[C@@H]1C(=O)N2C(C(=O)[O-])=C(C[n+]3ccn4ncccc43)CS[C@H]12)c1nsc(N)n1`, the Potency result was “inactive”.

For `C[C@]1(OC(=O)/C=C/c2ccccc2)C[C@@H](O)[C@]2(O)C=CO[C@@H](O[C@@H]3O[C@H](CO)[C@@H](O)[C@H](O)[C@H]3O)[C@@H]21`, the Potency result is “inactive”.

For `C=C(C(=O)O[C@H]1C/C(C)=C/CC/C(CO)=C/[C@H]2OC(=O)C(=C)[C@H]12)C(O)CO` (stereo not given in full), the Potency was 0.904 µM (active).

Take `CNC(=O)c1ccc2c(c1)CCO[C@H]2CCN1CCN(c2ccc(C(N)=O)cc2)CC1`: the Potency entry was “inactive”.

With `Cc1ccc(-c2c(-c3nn(C)c4ncnc(N5CC[C@H](N6CCCCC6)C5)c34)cnn2C)cc1`, the Potency entry was “inactive”.

Turning to `CC(=O)Nc1ccc(C(=O)Nc2ccccc2N)cc1`, the Potency is 3.55 µM (active) and 3.72 µM (active).

For `CC(C)C[C@H](NC(=O)CNC(=O)OCc1ccccc1)C(=O)N[C@@H](Cc1ccccc1)C(=O)CCl`, the Potency is 8.2 µM (active).

As for `CCc1cnn2c(NCc3ccc[n+]([O-])c3)cc(N3CCCCC3CCO)nc12` (stereo not given), the Potency is 0.0065 µM (active).

As to `Cc1c(CN(C)C(=O)/C=C/c2cnc3c(c2)CCC(=O)N3)oc2ccccc12`, the Potency result is “inactive”.

As to `CC[C@H](C)[C@@H]1NC(=O)[C@H](Cc2ccc(OC)cc2)NC(=O)CCCSC[C@@H](C(=O)N2CCC[C@H]2C(=O)N[C@@H](CC(C)C)C(=O)NCC(N)=O)NC(=O)[C@H](CC(N)=O)NC(=O)[C@H](CCC(N)=O)NC1=O`, the Potency entry was “inactive”.

For `NS(=O)(=O)c1ccc(C(=O)O)cc1`, the Potency entry was “inactive”.

Regarding `C=C1[C@H]2CC[C@]3(O)[C@@](CC[C@@H]4[C@](C)(C(=O)O)CCC[C@]43C)(C2)[C@H]1OC(=O)/C(C)=C\C`, the Potency result was “inactive”.

As for `Cc1nnc(C(C)C)n1C1CC2CCC(C1)N2CC[C@H](NC(=O)C1CCC(F)(F)CC1)c1ccccc1` (stereo not given in full), the Potency entry is “inactive”.

Turning to `CC/C=C/C(O)C(O)C1=C(C)C(=O)C2(O1)C(=O)NC(OC)(C(=O)c1ccccc1)C2O` (stereo not given), the Potency result was “inactive”.

Consider `CN1C(=O)c2ccccc2NC(=O)[C@]12O[C@@H]2c1cccc(O)c1`, for which the Potency entry was “inactive”.

As for `CCCCC(=O)O[C@]1(C(=O)CO)CC[C@H]2[C@@H]3CCC4=CC(=O)CC[C@]4(C)[C@H]3[C@@H](O)C[C@@]21C`, the Potency entry was “inactive”.

In the case of `CC1CCCC(O)CC(=O)c2c(O)cc(O)cc2CC(=O)O1` (stereo not given), the Potency was 2.02 µM (active).
